Laboratory results reported in PubChem BioAssay (NCI).
Compounds without any hit were thinned out: in the full panel of roughly 79,000, 15% have a hit. Rule as the data show it: active = growth inhibition above about 70%; inactive = the rest.

How the values were obtained:
[1] = NCI Yeast Anticancer Drug Screen. Data for the rad50 strain (AID 155);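 also: 0% = growth of vehicle-only cultures of the same strain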; details: S. cerevisiae rad50 strain growth inhibition, hits give high values; at 50.0 µM unless noted
In short: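 Cells are treated with compound, grown, and their growth is then scored against vehicle-only cultures of the same repair-deficient yeast strain.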

[2] = NCI Yeast Anticancer Drug Screen. Data for the mec2-1 strain (AID 157); details: S. cerevisiae mec2-1 strain, hits give high values; at 50.0 µM unless noted
In short: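 Cells of the genetically defined mec2-1 yeast strain are incubated with test compound. Inhibition of growth is calculated against vehicle-treated controls.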

[3] = NCI Yeast Anticancer Drug Screen. Data for the sgs1 mgt1 strain (AID 161);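 also: 0% = growth of cultures given vehicle only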; details: S. cerevisiae sgs1 mgt1 strain, hits give high values; at 50.0 µM unless noted
In short: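 Test agents were incubated with a DNA-repair-mutant yeast strain. Growth was then read and compared against vehicle-treated controls.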

[4] = NCI Yeast Anticancer Drug Screen. Data for the cln2 rad14 strain (AID 165);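 also: 0% = growth equal to vehicle treated cultures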; details: S. cerevisiae cln2 rad14 strain, hits give high values; at 50.0 µM unless noted
In short: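 The screen exposed genetically defined yeast (cln2 rad14) to test compounds and scored growth inhibition relative to vehicle-treated controls.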

[5] = NCI Yeast Anticancer Drug Screen. Data for the bub3 strain (AID 167); details: S. cerevisiae bub3 mutant strain, hits give high values; at 50.0 µM unless noted
In short: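 Part of a panel of yeast mutants defective in DNA damage repair or cell cycle regulation. Each strain is grown with compound, and inhibition is calculated relative to solvent-treated cultures.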

[6] = NCI Yeast Anticancer Drug Screen. Data for the mlh1 rad18 strain (AID 175); details: S. cerevisiae mlh1 rad18 strain growth inhibition, hits give high values; at 50.0 µM unless noted
In short: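 Compound-treated yeast growth, normalised to vehicle controls. Strain bears defined DNA repair mutations.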

Measured: growth inhibition

Cc1ccc2[nH]c(=O)[nH]c(=O)c2c1
inactive: [1] -5.85% | [2] -5% | [3] -4.5% | [4] -45.2% | [5] -3.5% | [6] -12.7%

O=c1c2cc3c(=O)n4c(cc(-c5ccccc5)c5cc(Cl)ccc54)nc3cc2nc2cc(-c3ccccc3)c3cc(Cl)ccc3n12
inactive: [1] 14.2% | [2] 5.55% | [3] 18.9% | [4] 14.2% | [5] -1.05% | [6] -9.7%

Nc1nc2ncc(COc3ccc(C(=O)O)cc3)nc2c(=O)[nH]1
inactive: [1] 18.8% | [2] 3.2% | [3] 31.6% | [4] -16.1% | [5] 53.2% | [6] 13.6%

C=CCOC(=O)CCCC1=NC2=CC=CC3=NC(C)=NC(=N1)N23
inactive: [1] -1.1% | [2] 2.35% | [3] 1.45% | [4] 12.2% | [5] -17.3% | [6] 1.2%

CC(C)CCn1c(=O)c2c(ncn2C)n(C)c1=O
inactive: [1] 21.9% | [2] 20.3% | [3] 22.9% | [4] 10.2% | [5] -0.5% | [6] 13.2%

COc1ccc(-[n+]2nc(S(=O)(=O)O)c(/C=C/c3ccc(N(C)C)cc3)cc2C#N)cc1
inactive: [1] -13.8% | [2] -9.05% | [3] 20.1% | [4] 6.65% | [5] 5.85% | [6] -9.5%

CCOC(=O)CN=C1Nc2ccccc2C(=O)N2CSCC12 (stereo not given)
inactive: [1] -18% | [2] -44.7% | [3] -28.6% | [4] -16.4% | [5] -54.5% | [6] -16.8%

COc1ccc([N+](=O)[O-])cc1N(C)C
inactive: [1] 19.1% | [2] 17.4% | [3] 13.6% | [4] 9% | [5] -14.2% | [6] 4.55%

Cc1ccc(NC(=O)c2c(Br)c(Br)c(Br)c(Br)c2C(=O)O)cc1Cl
inactive: [1] -1.75% | [2] -5.5% | [3] -8.6% | [4] -22.4% | [5] 2.9% | [6] -9.25%

O=C(O)/C=C\C(=O)NNC(=O)/C=C\C(=O)O
inactive: [1] 5.55% | [2] -2.8% | [3] -5.05% | [4] -18.9% | [5] 5.45% | [6] -24.4%

COc1cc(C)cc(C(=O)O)c1
inactive: [1] -1.85% | [2] -3.5% | [3] 7.3% | [4] -52.4% | [5] -10% | [6] -2.7%

CN(C)c1ccc(/C=C(\C#N)C(=O)O)cc1
inactive: [1] 33.8% | [2] -12.9% | [3] 2.8% | [4] 11.7% | [5] 30.8% | [6] 38.2%

COc1ccccc1/C=C1\C(=O)N(C(=O)c2ccc(NC(C)=O)cc2)N=C1C
inactive: [1] 1.6% | [2] -27.1% | [3] -34.8% | [4] -3.2% | [5] -23.9% | [6] -26.1%

O=C(c1ccccc1)C1CC1C(=O)c1ccccc1 (stereo not given)
inactive: [1] -3.55% | [2] -11.8% | [3] -6.1% | [4] -61.5% | [5] 38.3% | [6] -3.45%

Nc1nnc2nc(C(C(=O)c3ccc(F)cc3)c3nc4nnc(N)n4[nH]c3=O)c(=O)[nH]n12
inactive: [1] 15.1% | [2] 4.15% | [3] -10.2% | [4] 8.45% | [5] 0.2% | [6] 18.8%

CCOC(=O)C(C)NC(=O)c1ccccc1 (stereo not given)
inactive: [1] 0.25% | [2] -8.5% | [3] -14.6% | [4] -52.2% | [5] 5.5% | [6] 0.75%

CCN(CC)c1ccc(C(c2ccc(N(CC)CC)cc2Cl)c2cccc3ccccc23)c(Cl)c1
inactive: [1] 24.8% | [2] 19.8% | [3] 30.3% | [4] 36.2% | [5] 22.4% | [6] 7.85%

CCOC(=O)CC(C#N)(C#N)CC(=O)OCC
inactive: [1] 4.15% | [2] 21.3% | [3] 5.85% | [4] -0.1% | [5] 26.8% | [6] -0.55%

CCc1ccc2nccc(NCCCN(C)C)c2c1[N+](=O)[O-]
inactive: [1] 3.55% | [2] -13.4% | [3] 6.7% | [4] 15.2% | [5] -17.7% | [6] 13.5%

CCn1c2ccccc2c2ccccc21
inactive: [1] 27.2% | [2] -6% | [3] -10.2% | [4] 13.8% | [5] -8.15% | [6] 17.4%
